# Source: PubChem BioAssay
# For part of these data: Entries with a potency or affinity are not part of this list. The source made the active and inactive calls. Unless noted, no rule for the calls is given here.
# Key:
# [1] = blockers of polyQ-driven CASP3 activation – cell-based (AID 1583); settings: polyglutamine-induced caspase-3 activation, cell assay; stronger effect = higher value;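 tested at 10 µM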
# [2] = yeast 75Q aggregation reduction – 75Q-TubU reporter (AID 1593); settings: Yeast 75Q polyglutamine aggregation reporter
# [3] = restoration of touch response, mutant HTT neurons – whole organism, C. elegans mechanosensory neurons, N-terminal huntingtin (AID 1599); settings: C. elegans polyQ-huntingtin mechanosensory neurons, stronger effect = higher value
# [4] = blockers of cytochrome c efflux from mitochondria – biochemical, purified mitochondria (AID 1603); settings: stronger effect = lower value;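 also: mouse liver mitochondria challenged with calcium chloride; signal normalized to the plate average as 100%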
# [5] = polyglutamine aggregate formation blockers (AID 1604); settings: polyglutamine-induced protein aggregation inhibition assay; stronger effect = higher value; tested at 2.5 µM
# [6] = glutamate transport activators, MN-1 cells, MN-1 cell line (AID 1612); settings: MN-1 motor neuron cells, stronger effect = higher value;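 also: tested at 1 µM final; 0% = mean of DMSO vehicle wells on each plate; positive means more glutamate uptake than control and negative means less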
# [7] = GFP-Q80 aggregate reduction, neuronal-like cells, cell-based, NGF-treated PC12, GFPQ80 (AID 1614); settings: PC12 NGF-treated GFP-polyQ80 inclusion reduction;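 also: lower means fewer inclusions and 0 means no inclusions at all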
# [8] = 75Q-TubH aggregate inhibition, S. cerevisiae, yeast (AID 1616); settings: S. cerevisiae 75Q-TubH polyglutamine aggregation suppression; stronger effect = higher value
# [9] = P. berghei load reduction in hepatocytes – cell-based, HepG2, luciferase luminescence, HepG2 viability, primary screen (AID 624349; in the data active = parasite load remaining mostly below about 12%, no sharp cut-off; inactive = mostly above about 10%;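 also: 100% = mean of DMSO negative control wells on the same plate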); settings: P. berghei liver stage in HepG2, luciferase luminescence, concentration not given here; parasite load remaining: stronger effect = lower value; viability: measured here: HepG2 viability without parasites
# [10] = signal quenchers or enhancers, Cy5 substrate/SSB – biochemical, NIH Clinical Collection, E. coli SSB, artefact control for HCV NS3 helicase inhibitor project (AID 743268); settings: Cy5-oligo bound E. coli SSB, fluorescence interference
# [11] = test system: Hepatitis C virus NS3 helicase; assay: blockers of NS3h binding to DNA – biochemical, fluorescence polarization, NIH Clinical Collection, primary screen (AID 743270); settings: NS3 helicase binding to Cy5-dT15 DNA, stronger effect = higher value, concentration not given here
# [12] = molecular target: Single-stranded DNA-binding protein (Escherichia coli (strain K12)) (UniProt P0AGE0); assay: SSB-ssDNA binding inhibitors – biochemical, fluorescence polarization, NIH Clinical Collection, counter-screen for HCV NS3 helicase inhibitor project (AID 743271; in the data active = inhibition above about 28%); settings: E. coli SSB-DNA binding, stronger effect = higher value, concentration not given here
# [13] = compounds distorting NS3 helicase fluorescence signal – biochemical, NIH Clinical Collection, artefact control for HCV NS3 helicase inhibitor project (AID 743272); settings: fluorescence interference counterscreen, HCV NS3 helicase assay; stronger effect = lower value;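 also: HCV NS3 helicase with a Cy5 labelled single stranded DNA probe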
# [14] = test system: Neuropilin-2 / VEGF-C interaction (human); assay: small molecules blocking Neuropilin-2/VEGF-C interaction – biochemical, microplate binding format, z-score (AID 743281); settings: microplate NRP2/VEGF-C binding assay; stronger effect = lower value
# [15] = modulation of C. elegans fzo-1 (AID 1259413);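 also: fzo-1 mutant C. elegans worms in liquid wells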; settings: C. elegans fzo-1 modulator screen, mean read-out; stronger effect = higher value
# [16] = viability loss with induced miR-34 in A549 – imaging, A549 dox-inducible miR-34, nuclei and caspase counts, primary screen (AID 1347080;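 active = compounds whose cell count with miR-34 switched on is under 0.7 times the count with it off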); settings: A549 miR-34 inducible, Hoechst nuclei count, 48 h
# [17] = galactose survival enhancers in mitochondrial complex I cybrids – cell-based, galactose medium, ATP luminescence, primary screen (AID 1645843;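 active = z-score of at least 1.8 in each of two replicates, scored against plate mean and spread of sample wells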;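 also: positive z means more ATP and so rescue of galactose-driven cybrid death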); settings: complex I mutant cybrid cells, 72 h, stronger effect = higher value
# F380Y = assay: BK channel mutant inhibitors and activators – cell-based, U2OS BacMam, thallium flux, beta subunits, selectivity assay, profiling panel (AID 1259406;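 active = thallium flux through the channel raised or lowered by more than 3 SD from vehicle-only wells, actives on both sides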;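 also: initial slope of Thallos dye fluorescence rise after thallium is added; log ratio against the mean of 0.3% DMSO vehicle wells on the same plate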); settings: U2OS BacMam BK variants, at 30 µM
# F380Y/beta1 = assay: as above; settings: U2OS BacMam BK variants, at 30 µM
# F380Y/beta2Delta = assay: as above; settings: U2OS BacMam BK variants, at 30 µM
# F380Y/beta4 = assay: as above; settings: U2OS BacMam BK variants, at 30 µM
# [18] = molecular target: Calcium-activated potassium channel subunit alpha-1 (Homo sapiens) + Leucine-rich repeat-containing protein 26 (Homo sapiens) (UniProt Q12791+Q2I0M4); assay: as above; settings: U2OS BacMam BK variants, F380Y/Slo1WT/gamma1, at 30 µM
# R275C = assay: as above; settings: U2OS BacMam BK variants, at 30 µM
# R275C/beta1 = assay: as above; settings: U2OS BacMam BK variants, at 30 µM
# R275C/beta2Delta = assay: as above; settings: U2OS BacMam BK variants, at 30 µM
# R275C/beta4 = assay: as above; settings: U2OS BacMam BK variants, at 30 µM
# R275C/Slo1WT/beta2 = assay: as above; settings: U2OS BacMam BK variants, at 30 µM
# [19] = EMT-state selective cytotoxicity in co-culture – imaging, PC-3E GFP, TEM4-18 mCherry, primary screen (AID 1345086;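 active = compounds killing one labelled cell type while sparing the other, by normalised counts and ratio limits, not self-fluorescent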;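 as to all read-outs here: cells exposed to compound for 72 h before imaging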;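 as to red/green cell ratio (normalised): normalised mesenchymal count divided by normalised epithelial count so high means epithelial killing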); settings: PC-3E GFP / TEM4-18 mCherry co-culture, imaging cell counts, at 1 µM; for red/green cell ratio (normalised): actives lie on both sides
# [20] = counts scaled to control wells, 1 = unselective
# [21] = measured here: epithelial PC-3E GFP cell survival
# [22] = measured here: mesenchymal TEM4-18 mCherry cell survival
# Calcium-activated potassium channel subunit alpha-1 (Homo sapiens) + Leucine-rich repeat-containing protein 26 (Homo sapiens), sequence (Q2I0M4 whole entry, looked up, one chain of several): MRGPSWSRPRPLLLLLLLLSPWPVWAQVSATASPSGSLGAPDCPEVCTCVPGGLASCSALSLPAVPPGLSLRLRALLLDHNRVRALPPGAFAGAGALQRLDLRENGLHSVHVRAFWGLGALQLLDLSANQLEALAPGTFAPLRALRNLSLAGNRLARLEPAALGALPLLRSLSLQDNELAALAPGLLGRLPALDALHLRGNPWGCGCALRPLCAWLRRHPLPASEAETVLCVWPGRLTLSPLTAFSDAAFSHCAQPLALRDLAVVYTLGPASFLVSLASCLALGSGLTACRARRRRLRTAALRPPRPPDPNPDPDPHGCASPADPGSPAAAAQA
smiles,measurement,setting,value
CN1C(=O)CN=C(c2ccccc2)c2cc(Cl)ccc21,inhibition,[1],-7.18%
same,score,[2],0.95
same,rescue above control,[3],0.67
same,cytochrome c release ratio,[4],0.88
same,inhibition of aggregation,[5],26.5%
same,glutamate uptake change,[6],-26.8%
same,inclusion score,[7],2
same,aggregation suppression score,[8],0.718
same,parasite load remaining,[9],122% (inactive)
same,viability,[9],81.8%
same,fluorescence ratio,[10],1.03 (inactive)
same,inhibition,[11],-1.98% (inactive)
same,inhibition,[12],0.67% (inactive)
same,fluorescence ratio,[13],1.02 (inactive)
same,z-score,[14],-0.636 (inactive)
same,mean signal,[15],240 (inactive)
same,fold change,[16]; stronger effect = lower value,0.967 (inactive)
same,fold change,[16]; measured here: relative caspase fold change +Dox/-Dox,1.74
same,cell count,"[16]; measured here: total cells with miR-34 induction, stronger effect = lower value",9270
same,cell count,[16]; measured here: total cells without miR-34 induction,9590
same,z-score,[17],1.09 (inactive)
same,log fold change Tl+ flux,F380Y,0.00227 (inactive)
same,log fold change Tl+ flux,F380Y/beta1,-0.0264 (inactive)
same,log fold change Tl+ flux,F380Y/beta2Delta,0.0204 (inactive)
same,log fold change Tl+ flux,F380Y/beta4,0.0209 (inactive)
same,log fold change Tl+ flux,[18],-0.0437 (inactive)
same,log fold change Tl+ flux,R275C,-0.0487 (inactive)
same,log fold change Tl+ flux,R275C/beta1,-0.07 (inactive)
same,log fold change Tl+ flux,R275C/beta2Delta,-0.0058 (inactive)
same,log fold change Tl+ flux,R275C/beta4,0.0195 (inactive)
same,log fold change Tl+ flux,R275C/Slo1WT/beta2,0.0176 (inactive)
COc1cc([C@@H]2c3cc4c(cc3[C@H](OC(C)=O)C3COC(=O)[C@@H]32)OCO4)cc(OC)c1OC (stereo not given in full),red/green cell ratio (normalised),[19]; [20],0.81 (inactive)
same,normalised cell number,[19]; [21],0.2
same,normalised cell number,[19]; [22],0.16
CC(C)(O)[C@@H]1[C@H]2OC(=O)[C@@H]1C1(O)C[C@H]3O[C@]34C(=O)O[C@H]2[C@]14C (stereo not given in full) (tested in a mixture with another compound),outcome,[14],inactive
same,mean signal,[15],237 (inactive)
C[C@H]1COc2c(N3CCNCC3)c(F)cc3c(=O)c(C(=O)O)cn1c23,red/green cell ratio (normalised),[19]; [20],0.98 (inactive)
same,normalised cell number,[19]; [21],1.08
same,normalised cell number,[19]; [22],1.06
COc1cc(O)c(C(=O)O)c(-c2cc(O)c(O)cc2C)c1,red/green cell ratio (normalised),[19]; [20],1.12 (inactive)
same,normalised cell number,[19]; [21],0.82
same,normalised cell number,[19]; [22],0.92
CC12CCC(=O)C=C1CC[C@@H]1[C@@H]2CCC2(C)[C@@H](O)CC[C@@H]12 (stereo not given in full),outcome,[14],inactive
same,mean signal,[15],263 (inactive)
c1ccc(S[C@@H]2OC3COC(c4ccccc4)OC3[C@H]3NC32)cc1 (stereo not given in full),red/green cell ratio (normalised),[19]; [20],0.98 (inactive)
same,normalised cell number,[19]; [21],1.08
same,normalised cell number,[19]; [22],1.06
C=C(C)CN1CC[C@]23c4c5ccc(O)c4O[C@H]2c2[nH]c4ccccc4c2CC3(O)C1C5 (stereo not given in full),outcome,[14],inactive
same,mean signal,[15],243 (inactive)
CC12C/C(=C/O)C(=O)C[C@@H]1CC[C@@H]1[C@@H]2CCC2(C)[C@H]1CC[C@]2(C)O (stereo not given in full),outcome,[14],inactive
same,mean signal,[15],230 (inactive)
C=C1C[C@@H]2[C@H](CCC3(C)C(=O)CC[C@@H]23)C2(C)C=CC(=O)C=C12 (stereo not given in full),outcome,[14],inactive
same,mean signal,[15],265 (inactive)
CCSCCC(N)C(=O)O (stereo not given),red/green cell ratio (normalised),[19],0.84 (inactive)
same,normalised cell number,[19]; [21],1.26
same,normalised cell number,[19]; [22],1.06
CC12CC[C@H](O)CC1=CC[C@@H]1[C@@H]2CCC2(C)[C@H]1CC[C@]2(C)O (stereo not given in full),outcome,[14],inactive
same,mean signal,[15],278 (inactive)
CC[C@H](c1cccc(O)c1)[C@@H](C)CN(C)C,red/green cell ratio (normalised),[19],0.92 (inactive)
same,normalised cell number,[19]; [21],1.05
same,normalised cell number,[19]; [22],0.96
CC[C@H](C)/C=C(C)/C=C/C1=CC2=C(Cl)C(=O)[C@](C)(OC(C)=O)C(=O)C2=CO1,red/green cell ratio (normalised),[19]; [20],1 (inactive)
same,normalised cell number,[19]; [21],0.96
same,normalised cell number,[19]; [22],0.96
C[C@]12C=CC(=O)C=C1CCC1C2CC[C@]2(C)C(=O)CCC12 (stereo not given in full),red/green cell ratio (normalised),[19],1.05 (inactive)
same,normalised cell number,[19]; [21],1.06
same,normalised cell number,[19]; [22],1.12
N#Cc1cc(I)c(O)c(I)c1,red/green cell ratio (normalised),[19]; [20],1.04 (inactive)
same,normalised cell number,[19]; [21],1.08
same,normalised cell number,[19]; [22],1.12
C/C=C(\C)C(=O)O[C@H]1C[C@@H](OC(C)=O)[C@@]2(C(=O)OC)CO[C@@H]3C2[C@]12CO[C@](O)(C(=O)OC)[C@H]2[C@](C)(C12O[C@@]1(C)[C@H]1C[C@H]2OC2OC=C[C@@]21O)[C@@H]3O (stereo not given in full),red/green cell ratio (normalised),[19]; [20],1.21 (inactive)
same,normalised cell number,[19]; [21],0.89
same,normalised cell number,[19]; [22],1.08
C=Cc1cc(OC)c2c(c1)c(=O)oc1c2cc(OC)c2c(O)ccc([C@@H]3O[C@@H](C)[C@H](OC(C)=O)[C@H](N(C)C)[C@H]3O)c21,red/green cell ratio (normalised),[19]; [20],0.75 (inactive)
same,normalised cell number,[19]; [21],0.41
same,normalised cell number,[19]; [22],0.31
O=C1NCC[C@H]1O,red/green cell ratio (normalised),[19]; [20],0.95 (inactive)
same,normalised cell number,[19]; [21],1.13
same,normalised cell number,[19]; [22],1.08
CC[C@]1(O)CC[C@H]2[C@@H]3CCC4=CCCC[C@@H]4[C@H]3CCC21C (stereo not given in full),outcome,[14],inactive
same,mean signal,[15],230 (inactive)
O=[N+]([O-])c1ccc(CN2CCNCC2)cc1,red/green cell ratio (normalised),[19]; [20],0.74 (inactive)
same,normalised cell number,[19]; [21],1.45
same,normalised cell number,[19]; [22],1.07
C[C@]12CCC(=O)C=C1CCC1C2CC[C@@]2(C)C1CC[C@H]2O (stereo not given in full),red/green cell ratio (normalised),[19],1.17 (inactive)
same,normalised cell number,[19]; [21],0.92
same,normalised cell number,[19]; [22],1.08
O=C(O)COc1ccc(O)cc1,red/green cell ratio (normalised),[19]; [20],1.05 (inactive)
same,normalised cell number,[19]; [21],1.09
same,normalised cell number,[19]; [22],1.15
Oc1ccc2c3c1OC1C(O)CC[C@@]4(O)[C@@H](C2)N(CC2CCC2)CC[C@]314 (stereo not given in full),parasite load remaining,[9],133% (inactive)
same,viability,[9],141%
same,fluorescence ratio,[10],0.97 (inactive)
same,inhibition,[11],-1.98% (inactive)
same,inhibition,[12],9.14% (inactive)
same,fluorescence ratio,[13],0.88 (inactive)
same,z-score,[14],-0.335 (inactive)
same,mean signal,[15],241 (inactive)
CC12Cc3cn[nH]c3C[C@@H]1CC[C@@H]1[C@@H]2CCC2(C)[C@H]1CC[C@]2(C)O (stereo not given in full),outcome,[14],inactive
same,mean signal,[15],229 (inactive)
CC12CCC(=O)C[C@@H]1CC[C@@H]1[C@@H]2CCC2(C)[C@H]1CC[C@]2(C)O (stereo not given in full),outcome,[14],inactive
same,mean signal,[15],277 (inactive)
Cc1ncc(C[n+]2csc(CCO)c2C)c(=O)[nH]1,red/green cell ratio (normalised),[19]; [20],0.81 (inactive)
same,normalised cell number,[19]; [21],1.27
same,normalised cell number,[19]; [22],1.03
